SMILES strings stand for the structures. The whole screen tested about 4,600 compounds, of which about 2,900 (63%) were called active.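 The calls were made as follows: active = inhibition of yeast growth at or above a set limit in either of two replicates at 10 µM; inactive = the rest.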 The set was probably picked from earlier hits. A selection follows.

This assay in a line: growth inhibitors of wild-type TIM10 yeast, confirmation, counter-screen for tim10-1 synthetic lethality project, single concentration, luminescence, S. cerevisiae (AID 463215).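 Also: isogenic wild-type TIM10 control yeast grown in succinate dextrose medium; 0% = yeast with DMSO and 100% = medium wells lacking yeast.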 The note with it: S. cerevisiae tim10 strain growth, BacTiter-Glo luminescence, 24 h; at 10 µM; hits give high values. On the technique in general: The purpose of a counterscreen is to sort out artefacts and off-target activity.
As to `COc1ccc(-c2oc3ncn(Cc4ccco4)c(=N)c3c2-c2ccc(OC)cc2)cc1`, the inhibition is 38.8% (active). The value for `COc1ccc2c(CN3CCN(S(=O)(=O)c4cccs4)CC3)cc(=O)oc2c1` was -35.7% (inactive); that for `COc1ccccc1-c1n[nH]c2c1[C@H](C)CC[C@H]2C(C)C` was 50.2% (active). In the case of `Cc1[nH]n(C(N)=S)c(=O)c1N=Nc1ccc(Cl)cc1Cl`, the inhibition was 51.7% (active). Take `COc1ccc(-c2cc(-c3ccc(N)cc3)nc(N)c2C#N)cc1OC`: the inhibition is 33.8% (active).

As for `O=C1C=CC(=O)N1c1ccc(N2CCCCC2)cc1`, the inhibition is 85.4% (active). Next, `CCOC(=O)C1Sc2[nH]c(=O)sc2C(c2ccc(Cl)cc2)C1C(=O)OCC` (centres undefined): 48.2% (active); `COc1ccc(CS(=O)/C(Cl)=C(/Cl)C(=O)Nc2ccc(OC)nc2)cc1` (centres undefined): 78.3% (active).

For the compound `O=C(Nc1ccc2c(c1)CCC2)c1ccc(Br)s1`, the inhibition is 44% (active). As to `CCOC(=O)C(=Cc1ccccc1OC)C(=O)OCC`, the inhibition was 27.6% (inactive). Take `O=C(CC(O)(C(F)(F)F)C(F)(F)F)Nc1ccc(Cl)c(Cl)c1`: the inhibition was 92.4% (active). `COC(=O)c1c(NC(=O)COc2ccc(Cl)cc2Cl)sc2c1CC(C)(C)NC2(C)C`: the inhibition was 45.8% (active). In the case of `Cc1ccc(-c2ccnc3nc(Sc4ncc(C(F)(F)F)cc4Cl)nn23)cc1`, the inhibition was 29.6% (inactive). Next, `COc1ccc(Nc2nc(N)nc(CSC(=S)N3CCC(C)CC3)n2)cc1`: -1% (inactive); `Nc1ccccc1SC(C[N+](=O)[O-])c1ccccc1` (centres undefined): 53.5% (active); `Cc1cc(N)n2nc(-c3ccc(C(C)(C)C)cc3)cc2n1`: 9.25% (inactive). Consider `O=C(/C=C/c1cccs1)c1cc(Cl)ccc1OC(=O)N1CCOCC1`, for which the inhibition was 40.2% (active). Turning to `Cc1cccc(NC(=S)NCc2ccc3[nH]c4c(c3c2)CCCC4)c1`, the inhibition was 34.5% (active). As for `O=C(O)c1ccc(N/N=C/c2cn(-c3ccccc3)nc2-c2cccs2)cc1`, the inhibition was 64.8% (active). Consider `COc1ccc(CN(C(=O)CSc2nnc(-c3ccc(OC)c(OC)c3)o2)c2ccc(F)cc2)cc1`, for which the inhibition was 19% (inactive).

As to `O=C(NCc1ccco1)c1cc2sccc2n1Cc1ccc(F)cc1`, the inhibition is 23.6% (inactive). Next, `FC(F)(F)c1cccc(NC(=S)Nc2cccc(Cl)c2)c1`: 26.8% (inactive); `Cc1cc(N=Nc2ccc3ccccc3c2)ccc1O`: 88.4% (active). Turning to `CCn1c(CSCc2c(Cl)cccc2Cl)n[nH]c1=S`, the inhibition was 35.4% (active). On to `COc1ccc(N2C(=O)CC(Sc3n[nH]c(-c4ccc(C)cc4)n3)C2=O)cc1` (centres undefined), for which the inhibition is 13.8% (inactive). For the compound `CC(C)N(Cc1ccccc1)C(=S)Nc1ccc(OC(F)F)cc1`, the inhibition is -14% (inactive).

Take `O=Cc1c(N2CCN(c3cccc(Cl)c3)CC2)nc2ccccn2c1=O`: the inhibition is 17.8% (inactive). Consider `Cc1ccc(C(=O)COc2cccc(NC(=O)c3ccco3)c2)cc1`, for which the inhibition is 53.1% (active). The value for `COc1ccc(NC(=O)/C(Cl)=C(/Cl)S(=O)Cc2ccc(C)cc2)cn1` (centres undefined) was 88% (active). The value for `CCc1sc(C(=O)N2CCN(CC(=O)Nc3cccc(F)c3)CC2)cc1C` was 60.8% (active); that for `O=C(Nc1cccc(Cl)c1)OCc1ccccn1` was 41.4% (active); that for `Oc1ccccc1-c1cc(-c2ccc(Cl)cc2)n[nH]1` was 55.5% (active). The value for `COc1ccc(Nc2cc(C)nc(-n3nc(C)cc3C)n2)cc1` was 34.1% (active).

Regarding `CC1(C)CCSC(/C=C/c2ccccc2)=N1`, the inhibition was 56.7% (active). The value for `COC(=O)c1sccc1NS(=O)(=O)c1ccc(F)cc1F` was 42.8% (active).

Consider `CCN(CC)c1ccc(/C=N/NC(=O)c2cnccn2)c(O)c1`, for which the inhibition is 41.4% (active). Take `O=C1c2ccccc2C(=O)c2c1cccc2N1CCN(Cc2ccccc2)CC1`: the inhibition is 34.2% (active). As to `O=C(CN1CCN(S(=O)(=O)c2ccc3ccccc3c2)CC1)NC(=O)NC1CCCCC1`, the inhibition is 23.4% (inactive). Next, `N#C/C(=C\c1ccccc1C(F)(F)F)C(=O)Nc1ccccc1F`: 46.9% (active); `Cc1nn2c(c1-c1ccccc1)N=C(c1ccco1)CC2c1ccccc1` (centres undefined): -19.4% (inactive); `COc1ccc(O)c(C(=O)c2cnc3c(c2)c(-c2ccc(F)cc2)c(C#N)c(=O)n3C)c1`: 3.75% (inactive). For `CS(=O)(=O)c1sc2nc(-c3ccccc3)cc(-c3ccccc3)c2c1N`, the inhibition was -14.8% (inactive). The value for `CCCCC1(C(=O)OCC)NC(c2ccc(O)cc2)C2C(=O)N(c3ccccc3)C(=O)C21` (centres undefined) was 7% (inactive); that for `Cc1cccc(N=Nc2c(O)[nH]c3ccc(F)cc23)c1` was 40.8% (active). As for `O=C(Oc1ccc(F)cc1)N1CCOCC1`, the inhibition is -0.9% (inactive). Next, `O=C1NC(=O)C2C1C(c1ccc([N+](=O)[O-])cc1)=NN2Cc1ccccc1` (centres undefined): 4.5% (inactive). `COc1ccc(OC)c2sc(NC(=O)C3COc4ccccc4O3)nc12` (centres undefined): the inhibition is 34.8% (active). The value for `C=CS(=O)c1sc(Cl)c(N2CCOCC2)c1[N+](=O)[O-]` (centres undefined) was 87.5% (active). Consider `O=C(Nc1ccc(Br)cn1)c1ccc([N+](=O)[O-])o1`, for which the inhibition was 46.5% (active).

`COc1ccc(C(=O)Nc2ccc(-n3nncc3C(C)(C)C)cc2)cc1`: the inhibition is 21.1% (inactive). As for `Cc1ccc(Nc2nc(Cl)c(C=O)s2)cc1`, the inhibition is 10.7% (inactive). `Fc1ccc(/C=N/n2c(COc3ccccc3)n[nH]c2=S)cc1`: the inhibition was 37% (active). For the compound `Cc1ccc2nc(N(CCN(C)C)C(=O)C3=COCCO3)sc2c1`, the inhibition is 34.9% (active). As to `CC(C)(CCl)C(=O)Nc1ccc(Sc2ccc(F)cc2)cc1`, the inhibition was 41% (active). With `FC(F)(F)c1cnc(Oc2ccccc2-c2nnc(-c3ccc(Cl)cc3)o2)c(Cl)c1`, the inhibition is 5.25% (inactive). Next, `CCCc1nc2c(c(=O)c3ccccc3n2C)c(=O)n1C1CCCCCC1`: -18.1% (inactive); `N/C(Cc1ccc([N+](=O)[O-])cc1)=N\OC(=O)COc1ccc2ccccc2c1`: 51% (active). In the case of `O=C(CCN1CCc2ccccc2C(O)(c2ccccc2)C1)c1ccc2c(c1)OCCO2` (centres undefined), the inhibition is 46.2% (active). `O=C(NCCN1C(=O)S/C(=C\c2cccnc2)C1=O)c1cccc(OC(F)F)c1`: the inhibition is -9.15% (inactive). The value for `O=[N+]([O-])c1cccc(Nc2c3ccccc3nc3ccccc23)c1` was 21.6% (inactive); that for `c1ccc(-c2nc(NCc3ccco3)c3ccccc3n2)cc1` was 34% (active).

As to `CC1CCCCC1NC(=O)/C(C#N)=C/C=C/c1ccccc1[N+](=O)[O-]` (centres undefined), the inhibition is 41.3% (active). `Cc1oc2c(c1C(=O)N1CCOCC1)C(=O)c1ccccc1C2=O`: the inhibition is 22.8% (inactive). As to `Cn1c(-c2sccc2OCc2cccc(C(F)(F)F)c2)n[nH]c1=S`, the inhibition is 34.8% (active). In the case of `CC(NC(=S)Nc1ccccc1)C1COc2ccccc2O1` (centres undefined), the inhibition was 40.3% (active). With `O=S(=O)(ON(c1ccccc1)S(=O)(=O)c1ccccc1)c1ccccc1`, the inhibition was -4.35% (inactive). For the compound `S=C(NCc1ccc(Cl)cc1)NC12CC3CC(CC(C3)C1)C2`, the inhibition is 23.8% (inactive). For the compound `CN1C(=O)/C(=N/OC(=O)c2ccccc2Br)c2ccccc21`, the inhibition is 61.5% (active).

`O=C1NC(Nc2nc3ccccc3s2)(C(F)(F)F)C(=O)N1C1CCCCC1` (centres undefined): the inhibition is 52.6% (active).

With `N#CC1(C#N)C(C(=O)C23CC4CC(CC(C4)C2)C3)C12CCOCC2` (centres undefined), the inhibition is 26.6% (inactive). The value for `Cc1nn(Cc2ccc(Cl)c(Cl)c2)c(C)c1NC(=O)c1cc(C2CC2)on1` was 33.2% (active); that for `O=C(NCCc1ccc(F)cc1)c1ccc(S(=O)(=O)N2CCCCC2)cc1` was 53.5% (active). Consider `O=C(/C=C/c1ccc(Cl)c([N+](=O)[O-])c1)c1cccnc1`, for which the inhibition was 81.2% (active). As to `CCNC(=S)N(CCc1c(C)[nH]c2ccc(C)cc12)Cc1ccco1`, the inhibition is 20.2% (inactive). The value for `CCOC(=O)C1=C(C)N=c2s/c(=C\C(=O)OC)c(=O)n2C1c1ccc(OC)cc1` (centres undefined) was 53.6% (active); that for `CCSC1=C(C#N)C(=O)n2c1cc1c2CCCC1` was 56.2% (active); that for `Cc1ccc2nc(-c3ccc(Br)cc3)cn2c1` was 38.8% (active). The value for `CCOC(=O)c1ccc(N2C(=O)CC(N3CCC(C(=O)OCC)CC3)C2=O)cc1` (centres undefined) was 21.4% (inactive). In the case of `CN1CCN(c2ccccc2NC(=O)COc2ccc(C3CCCCC3)cc2)CC1`, the inhibition is 30.4% (active).

Usually inhibition stands for the change of the read-out against control, counted positive when it falls.

The values above are taken from PubChem BioAssay AID463215 (Sanford-Burnham Center for Chemical Genomics, 2010).
